Several values for one entry are separate records, joined by “and”; a condition that tells them apart may be missing. Equal values may be shown once. Inconclusive results are not listed. A structure can be active in one record and inactive in another. Unmarked numbers belong to inactive results. Activity calls are given as the source filed them. Calls follow the shape of the dose curve; as a rule, active = well fitted inhibition curve with a large enough effect; inconclusive = small, poorly fitted or top-dose-only effect; inactive = flat fitted curve, though single readings scatter.
Legend:
[1] = qHTS profiling for inhibitors of Plasmodium falciparum proliferation (AID 504749); also: nearly all actives have a fitted effect of over 60% in size;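 as to activity, negative = inhibition: 0% = DMSO vehicle and full inhibition = artemisinin control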; conditions: P. falciparum in erythrocytes, SYBR Green DNA, 72 h
Method in brief: (§1)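 SYBR Green fluorescence (ex 485 nm, em 535 nm) reports parasite DNA after 72 h compound exposure of infected red cells at 0.3% parasitemia, 2.5% hematocrit; signal normalized to 0.29 uM artemisinin and vehicle wells.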

3D7 = experiment: as above; conditions: P. falciparum in erythrocytes, SYBR Green DNA, 72 h; series mostly up to 28.7 µM
Method in brief: as §1

7G8 = experiment: as above; conditions: P. falciparum in erythrocytes, SYBR Green DNA, 72 h; series mostly up to 28.7 µM
Method in brief: as §1

[2] = at 28.7 µM (top of the series), parasite line A
[3] = at 28.7 µM (top of the series), parasite line B
Potency is read from the fitted curve at half-maximal effect.

Q: Which results are given for CCCCNCC(O)c1ccc(O)cc1 (stereo not drawn)?
A: activity, negative = inhibition [1, 2]: -2.61%; activity, negative = inhibition [1, 3]: -2.79%; Potency (3D7): inactive; Potency (7G8): inactive

Q: For CCOP(=O)(OCC)O/C(=C/Cl)c1ccc(Cl)cc1Cl, which activity, negative = inhibition [1, 2] is on record?
A: The activity, negative = inhibition was -27.9%.

Q: What about the activity, negative = inhibition [1, 3] of the same molecule?
A: The activity, negative = inhibition was -21.8%.

Q: What about the Potency (3D7) of the same molecule?
A: The Potency was “inactive”.

Q: Which results are given for ClC(Cl)(Cl)Cl?
A: activity, negative = inhibition [1, 2]: 12.6%; activity, negative = inhibition [1, 3]: 5.77%; Potency (3D7): inactive; Potency (7G8): inactive

Q: For Clc1ccc(C2(Cn3cncn3)OCCO2)c(Cl)c1, which activity, negative = inhibition [1, 2] is on record?
A: The activity, negative = inhibition was 8.04%.

Q: And the activity, negative = inhibition [1, 3]?
A: The activity, negative = inhibition was -7.5%.

Q: And the Potency (3D7)?
A: Its Potency is “inactive”.

Q: Which results are given for CCCCCCCCOC(=O)c1ccccc1C(=O)OCCCCCCCC?
A: activity, negative = inhibition [1, 2]: 10.9%; activity, negative = inhibition [1, 3]: -23.5%; Potency (3D7): inactive

Q: For CCC(=O)O[C@@](Cc1ccccc1)(c1ccccc1)[C@@H](C)CN(C)C, which activity, negative = inhibition ([1]; at 12.8 µM (top of the series), parasite line A) is on record?
A: The activity, negative = inhibition was -5.92%.

Q: And the activity, negative = inhibition ([1]; at 12.8 µM (top of the series), parasite line B)?
A: Its activity, negative = inhibition is -0.756%.

Q: And the Potency (3D7)?
A: The Potency was “inactive”.

Q: What does the source list for COc1ccc2c(c1OC)C(=O)OC2C1c2cc3c(cc2CCN1C)OCO3 (stereo not drawn)?
A: activity, negative = inhibition [1, 2]: 9.94%; activity, negative = inhibition [1, 3]: 3.46%; Potency (3D7): inactive; Potency (7G8): inactive

Q: Which activity, negative = inhibition [1, 2] does the source give for O=C(O)C(Cl)(Cl)Cl here?
A: The activity, negative = inhibition was 7.18%.

Q: And the activity, negative = inhibition [1, 3]?
A: The activity, negative = inhibition was 2%.

Q: And the Potency (3D7)?
A: The Potency was “inactive”.

Q: What about the Potency (7G8) of the same molecule?
A: Its Potency is “inactive”.

Q: With O=C1CCO1 as the molecule, how does the activity, negative = inhibition [1, 2] read?
A: Its activity, negative = inhibition is -3.97%.

Q: And the activity, negative = inhibition [1, 3]?
A: The activity, negative = inhibition was -7.7%.

Q: What about the Potency (3D7) of the same molecule?
A: The Potency was “inactive”.

Q: What about the Potency (7G8) of the same molecule?
A: Its Potency is “inactive”.

Q: For CNC(=O)OCC[N+](C)(C)C, which activity, negative = inhibition [1, 2] is on record?
A: The activity, negative = inhibition was 18.2%.

Q: And the activity, negative = inhibition [1, 3]?
A: Its activity, negative = inhibition is 8.99%.

Q: And the Potency (3D7)?
A: Its Potency is “inactive”.

Q: What about the Potency (7G8) of the same molecule?
A: Its Potency is “inactive”.

Q: For CC(C)(C)c1cc(O)ccc1O, which activity, negative = inhibition [1, 2] is on record?
A: Its activity, negative = inhibition is -22.4%.

Q: And the Potency ([1]; parasite line A)?
A: Its Potency is 7.94 µM (active).

Q: What about the Potency ([1]; parasite line B) of the same molecule?
A: The Potency was 8.91 µM (active).

Q: And the Potency (3D7)?
A: Its Potency is 2.24 µM (active).

Q: And the Potency (7G8)?
A: The Potency was 3.16 µM (active) and 2.82 µM (active).

Q: For c1csc(C2(N3CCCCC3)CCCCC2)c1, which activity, negative = inhibition [1, 2] is on record?
A: Its activity, negative = inhibition is -2.88%.

Q: And the activity, negative = inhibition [1, 3]?
A: The activity, negative = inhibition was 1.73%.

Q: What about the Potency (3D7) of the same molecule?
A: The Potency was “inactive”.

Q: And the Potency (7G8)?
A: The Potency was “inactive”.

Q: For O=C1CN(O)C(c2ccccc2)=c2cc(Cl)ccc2=N1, which activity, negative = inhibition [1, 2] is on record?
A: Its activity, negative = inhibition is 7.13%.

Q: What about the activity, negative = inhibition [1, 3] of the same molecule?
A: The activity, negative = inhibition was 1.2%.

Q: What about the Potency (3D7) of the same molecule?
A: Its Potency is “inactive”.

Q: With CC1CCC(C(C)C)C(OC(=O)c2ccccc2N)C1 (stereo not drawn) as the molecule, how does the activity, negative = inhibition [1, 2] read?
A: Its activity, negative = inhibition is -17.5%.

Q: What about the activity, negative = inhibition [1, 3] of the same molecule?
A: Its activity, negative = inhibition is -19.4%.

Q: What about the Potency (3D7) of the same molecule?
A: Its Potency is “inactive”.

Q: For CC12NC(Cc3ccccc31)c1ccccc12 (stereo not drawn), which activity, negative = inhibition [1, 2] is on record?
A: The activity, negative = inhibition was -7.25%.

Q: What about the activity, negative = inhibition [1, 3] of the same molecule?
A: Its activity, negative = inhibition is 6.66%.

Q: And the Potency (3D7)?
A: The Potency was “inactive”.

Q: With O=[N+]([O-])c1ccc(F)c([N+](=O)[O-])c1 as the molecule, how does the activity, negative = inhibition [1, 2] read?
A: The activity, negative = inhibition was 14.6%.

Q: What about the activity, negative = inhibition [1, 3] of the same molecule?
A: Its activity, negative = inhibition is 11.6%.

Q: What about the Potency (3D7) of the same molecule?
A: Its Potency is “inactive”.

Q: And the Potency (7G8)?
A: Its Potency is “inactive”.
